N370S GC = qHTS Assay for Inhibitors and Activators of N370S glucocerebrosidase as a Potential Chaperone Treatment of Gaucher Disease; Lysosomal acid glucosylceramidase (Homo sapiens), P04062; AID 2101, 2009; Potency, µM (series often up to 59.4 µM), inactives show at the highest dose activity change, negative = inhibition, most hits filed as inhibitors; N370S GC spleen homogenate, 4MU-glucoside fluorescence; actives 0.092% (n = 330,000);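 note: 0% = full enzyme activity and -100% = no enzyme basal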
GAA inhib = qHTS Assay for Inhibitors of Human alpha-Glucosidase as a Potential Chaperone Treatment of Pompe Disease. actives 0.005% (n = 200,000). Potency, µM (titrated, usually from 76.9 µM), without a hit: top-dose activity change, negative = inhibition, usual class: inhibitors. purified human GAA, 4-MU-alpha-glucoside fluorescence. Lysosomal alpha-glucosidase (Homo sapiens), P10253;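 note: plate controls were uninhibited enzyme wells for no effect and no-enzyme background for full effect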
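Read-out is 4-methylumbelliferone fluorescence (Ex 365/Em 440 nm) after NaOH/glycine stop at pH 10. Enzyme 4 nM, substrate 400 uM, pH 5.0 citrate buffer, 20 min room temperature; AC50 from Hill-equation concentration-response.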
aGlu spleen mod = qHTS Assay for Inhibitors and Activators of Human alpha-Glucosidase From Spleen Homogenate. Lysosomal alpha-glucosidase (Homo sapiens), P10253. human spleen homogenate, 4-MU-alpha-glucoside fluorescence. Potency, µM (top dose mostly 79.9 µM), for the others: at the top dose activity change, negative = inhibition, most hits filed as inhibitors. actives 0.006% (n = 240,000). AID 2112, 2009;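 note: 0% = enzyme with vehicle and -100% = no enzyme basal signal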
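Enzyme source: human spleen homogenate, 1 ug/well. Buffer 50 mM citric acid/K phosphate pH 5.0, 0.01% Tween-20. 4-MU-alpha-glucoside 1 mM; 37 C x 40 min; NaOH/glycine stop; fluorescence.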
LMNA splice mod = qHTS Assay for Modulators of Lamin A Splicing; Potency, µM (doses to about 46.1 µM), inactives show at the highest dose ratio change, negative = inhibition, most hits filed as inhibitors; HeLa LMNA splicing GFP/RFP minigene ratio, 48 h; actives 0.01% (n = 200,000); AID 1487, 2009; active = well fitted inhibition curve with a large enough effect in the signal ratio, with a control signal flat, not every such curve was filed as active; inconclusive = small, poorly fitted or top-dose-only effect, or effect the other way, or a change in a side signal; the % refers to the signal ratio
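S3 HeLa cells stably expressing lamin A-EGFP splicing minigene plus DsRed2, 600 cells/well, 48 h compound exposure at 37C. Laser-scanning cytometry; analysed as GFP (500-530 nm)/RFP (575-640 nm) total intensity ratio; 0.5% DMSO vehicle.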
GAA glycogen mod = qHTS Assay for Inhibitors and Activators of Human alpha-Glucosidase Cleavage of Glycogen; Lysosomal alpha-glucosidase (Homo sapiens), P10253; recombinant GAA, glycogen substrate, Amplex Red glucose oxidase fluorescence; Potency, µM (highest dose often 76.4 µM), for the others: top-dose activity change, negative = inhibition, hits mostly inhibitors; actives 0.38% (n = 300,000); AID 2100, 2009;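 note: 0% = full enzyme reaction and -100% = no-enzyme basal signal; the screen sought inhibitors and activators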
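Recombinant human alpha-glucosidase (4 nM final) hydrolysed bovine liver glycogen (30 ug) for 40 min at 37 C in pH 5.0 citrate/phosphate with 0.01% Tween-20. Released glucose detected by glucose oxidase/Amplex Red, Ex 573/Em 610 nm. Compounds up to 77 uM; AC50 from Hill fits.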
Luc counter = Counterscreen for Luciferase (Kinase-Glo TM) Inhibition | Luciferin 4-monooxygenase (Photuris pensylvanica), Q27757 | Kinase-Glo luciferase, ATP luminescence, 8 min | Potency, µM (top dose mostly 38.3 µM), for inactives: at the top dose activity change, negative = inhibition, hits mostly inhibitors | actives 0.28% (n = 200,000) | AID 1379, 2008; note: nearly all actives have a fitted effect of over 60% in size
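Recombinant Kinase-Glo luciferase, 10 uM ATP (linear range), luciferin; imidazole pH 7.2 / KCl / MgCl2 / Tween / BSA buffer; 8 min RT; luminescence.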
* marks the source's active call; other numbers are inactive results; ? = inconclusive; / = no result given; ! = repeats disagree; [ ] = remark or other dose. Only some compounds are listed: those with a hit (about 0.52% of all), similar ones and a draw of the others. Unless noted, calls come from the whole dose curve; as a rule, active = well fitted curve in the direction sought with a large enough effect; inconclusive = small, poorly fitted or top-dose-only effect, or another doubt; inactive = no such curve, though single readings can be large; an effect the other way counts as inactive or inconclusive. Unless noted, % is set by controls: 0 for no effect and ±100 for the full control effect; potency is the fitted concentration of half-maximal effect.

SMILES | N370S GC | GAA inhib | aGlu spleen mod | LMNA splice mod | GAA glycogen mod | Luc counter
Nc1nc2ccccc2n1C(=O)c1ccc(F)cc1 | 10% | 6% | -1% | ? | -4% | ?
CCOc1ccc(C(C)=O)cc1COc1ccc(-c2nnco2)cc1 | 11µM* | / | / | / | / | /
C(=Nc1ccc(Nc2ccccc2)cc1)c1ccc2ccccc2c1 | -6% | -5% | -3% | ? | 18µM* | -1%
Nc1ncnc2c1ncn2[C@@H]1O[C@H](COP(=O)(O)O)[C@@H](O)[C@H]1O | -10% | / | 3% | / | 18%[76.3 µM] | /
Cc1ccn2c(Nc3ccc4c(c3)OCO4)c(-c3ccc(Cl)cc3)nc2c1 | / | / | / | / | -13%[76.3 µM] | /
CN1CCN(NC(=O)c2cn(-c3ccccc3)nc2-c2cccs2)CC1 | -10% | -8% | 3% | -5%[46 µM] | ? | 3%
Nc1cc(C(=O)O)ccc1Nc1ccc(F)c(F)c1 | -4% | -6% | 3% | 2% | 12µM* | 1%
COc1cc(C=C(c2nc3ccccc3s2)c2nc3ccccc3s2)ccc1O | -5% | -10% | -6% | ? | -18% | 0%
CC1CN(C(=O)CCC(=O)NCc2cccs2)c2cc(Cl)ccc2O1 (stereo unspecified) | / | / | / | / | 17%[76.3 µM] | /
O=C(NN=C1CCCC1)c1n[nH]c2c1CCCC2 | 1% | 9% | 4% | 5%[46 µM] | ? | 13µM*
CNc1nc2c3ccccc3n(C(C)=O)c2s1 | 3% | 0% | 5% | -20% | 25µM* | 1%
COc1ccc2c(c1)sc1nc(-c3ccccc3)cn12 | ? | -2% | -6% | ? | 6% | 10µM*
N[C@@]1(C(=O)O)CN[C@@H](C(=O)O)C1 | 10% | / | 0% | / | / | /
O=C(N/N=C/c1c(Cl)cccc1Cl)c1n[nH]c2c1CCCC2 | 5% | 12% | -1% | -29% | 2% | 8.9µM*
CCOc1ccc(N(CC(=O)Nc2ccc(OC)cc2)S(=O)(=O)c2c(C)[nH]c(=O)[nH]c2=O)cc1 | ? | -2% | 3% | / | -1% | 4%
CC(/C=N/n1c(-c2cc(C)[nH]n2)n[nH]c1=S)=C\c1ccccc1 | -3% | ? | 2% | -4% | -7% | 1%
Clc1ccccc1-c1nc(NCc2cccnc2)c2ccccc2n1 | 16µM* | / | 3% | 0% | / | /
Cn1c(-c2ccc3c(c2)OCO3)cnc1NCc1ccc(Cl)cc1 | 6% | 1% | -23% | -17% | ? | 3%
Fc1ccc(-c2nc3ccccn3c2NCc2ccc3c(c2)OCO3)cc1 | ? | 2% | 1% | -5%[46 µM] | ? | -2%
Cc1nc2cc(NCc3nc4ccccc4n3Cc3ccccc3)ccc2n1C | 4% | 0% | -7% | ? | -21% | 10µM*
O=C(NC(=S)N1CCN(c2ccc(F)cc2)CC1)c1cccs1 | 25% | -2% | 2% | ? | -10% | 1%
O=c1c(-c2ccccc2)coc2cc(O)cc(O)c12 | 2% | / | 13% | / | / | -19%
O=C(CNC(=O)c1ccccc1)OCC(=O)c1cccs1 | -5% | / | / | / | -2% | /
Cc1ccc(/C=N\Nc2nc3ccc(Cl)cc3[nH]2)o1 | -4% | 9% | 3% | 20% | 6.3µM* | -2%
CCN(CC)c1cccc(OC2=NS(=O)(=O)c3ccccc32)c1 | -11% | -5% | -4% | 4% | 28µM* | /
SMILES | N370S GC | GAA inhib | aGlu spleen mod | LMNA splice mod | GAA glycogen mod | Luc counter
COC(=O)CC1C(C)(C)C2(O)OC34CC2C(=O)[C@@]1(C)C3CC[C@]1(C)C4=CC(=O)OC1c1ccoc1 (stereo partly specified) | 2% | / | 6% | / | / | -10%
COC(=O)[C@@]1(Cc2ccc(OC)cc2)[C@H]2c3cc(C(=O)N4CCCC4)n(Cc4nc5ccccc5[nH]4)c3C[C@H]2CN1C(=O)c1ccccc1 | -11% | / | 2% | / | / | -2%
COC(=O)C1=C(C)N(Cc2ccccc2)C2=C3C(=O)OCCC3[C@@](O)(C(=O)OC)C(=O)N2C1c1ccccc1 (stereo partly specified) | 5%[12.8 µM] | / | -1%[17.4 µM] | / | / | /
CC1(C)C([N+](=O)[O-])C(c2ccc(O)cc2)NC(c2ccc(O)cc2)C1[N+](=O)[O-] (stereo unspecified) | 8.9µM* | -2% | 0% | 3% | 4% | 2%
CC#CC[N+](C)(C)CCCCCCCCCC | 16µM* | / | -6% | / | 17% | /
CC1(C)Cc2c(sc3ncn(N)c(=N)c23)CO1 | -3% | 1% | -3% | 0% | 10% | 0%
CC1(C)CC(=O)C2=C(C1)NC1=C(C(=O)c3ccccc31)C2c1ccccc1 (stereo unspecified) | ? | -4% | -5% | ? | -21% | -5%
CC(C)OCCCNc1nc(-c2ccccc2)nc2ccccc12 | 1.8µM* | / | / | / | -10%[76.3 µM] | /
CCN1C(=O)[C@H]2[C@H]3[C@H](O)[C@H](O)C/C(=N/OCC(C)C)[C@H]3CC[C@@H]2C1=O | 2%[12.8 µM] | / | -5%[17.4 µM] | / | / | /
FC(F)(F)c1cccc(NC(=S)NNC(=S)NCc2ccccc2)c1 | 7% | ? | -5% | ? | 12µM* | -2%
Oc1cccc(NC(=S)N=Nc2c(O)[nH]c3ccc(Br)cc23)c1 | 7.9µM* | / | -8% | / | -24% | /
CCc1cccc(C)c1Nc1c(-c2ccc(N(C)C)cc2)nc2cnccn12 | / | / | / | / | 10µM* | /
Cc1cc(C(=O)C(=O)Nc2nnc(C(C)C)s2)c(C)n1-c1ccccc1 | / | / | / | / | -8%[76.3 µM] | /
COc1ccccc1NC(=O)CN(c1cc(C)cc(C)c1)S(=O)(=O)c1c(C)[nH]c(=O)[nH]c1=O | / | / | / | / | -11%[76.3 µM] | /
CN1CCN(NC(=O)c2cn(-c3ccccc3)nc2-c2cccc(Br)c2)CC1 | 10µM* | 7% | 2% | ? | -3% | -2%
O=C(O)c1ccc(S(=O)(=O)N[C@H](Cc2ccc(C(F)(F)F)cc2)C(=O)O)cc1 | -2% | / | -14% | / | / | /
O=C(Nc1ccc(Cl)c(Cl)c1)Nc1ccccc1C(=O)O | -7% | ? | -2% | ? | 5% | -12%
COc1cc(/C=N/Nc2ccc(C(=O)O)cc2)ccc1O | -20% | -10% | -4% | ? | 5.6µM* | -17%
Fc1ccc(-c2csc(-c3cccnc3)n2)cc1F | -13% | / | / | / | 1% | /
Cc1[nH]n(-c2ccc([N+](=O)[O-])cc2)c(=O)c1C=NCCN1CCN(C(=O)C(C)C)CC1 | -6% | 0% | 0% | / | 6% | 10µM*
CC(C)=C1C(=O)NN(c2ccc(F)c(Cl)c2)C1=O | 24% | -1% | 1% | 13% | 25µM* | -1%
Cc1cc(C)cc(N(CC(=O)NC2CCCC2)S(=O)(=O)c2c(C)[nH]c(=O)[nH]c2=O)c1 | 3.5µM* | / | 2% | / | 6% | /
Nc1ccc(Nc2ccccc2)c(S(=O)(=O)O)c1 | 5% | -3% | -15% | / | 14µM* | /

Source: PubChem (National Center for Advancing Translational Sciences (NCATS))
